This passage reports activation results from PubChem BioAssay AID624037 (The Scripps Research Institute Molecular Screening Center, 2012).

Each structure is given as a SMILES string. Screen size: about 360,000 compounds; about 700 (0.19%) were called active.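 Rule for the calls: active = activation above the run's mean over test compounds plus 3 SD (cut at about 23% in these data); inactive = the rest.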 Only a selection was taken, and actives are over-represented in it overall.

The experiment deals with Muscarinic acetylcholine receptor M5 (Homo sapiens) (UniProt P08912). Nature of the experiment: CHRM5 activators raising intracellular calcium – CHO-K1 cells, Fluo-8 calcium fluorescence, primary screen (AID 624037).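 Note: signal is peak over basal fluorescence ratio across the kinetic read.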 The note with it: CHO-K1 hM5 cells, at 3 µM, hits give high values, 0% DMSO wells, 100% maximal acetylcholine response.
Sequence of Muscarinic acetylcholine receptor M5 (Homo sapiens) (P08912 whole entry, looked up): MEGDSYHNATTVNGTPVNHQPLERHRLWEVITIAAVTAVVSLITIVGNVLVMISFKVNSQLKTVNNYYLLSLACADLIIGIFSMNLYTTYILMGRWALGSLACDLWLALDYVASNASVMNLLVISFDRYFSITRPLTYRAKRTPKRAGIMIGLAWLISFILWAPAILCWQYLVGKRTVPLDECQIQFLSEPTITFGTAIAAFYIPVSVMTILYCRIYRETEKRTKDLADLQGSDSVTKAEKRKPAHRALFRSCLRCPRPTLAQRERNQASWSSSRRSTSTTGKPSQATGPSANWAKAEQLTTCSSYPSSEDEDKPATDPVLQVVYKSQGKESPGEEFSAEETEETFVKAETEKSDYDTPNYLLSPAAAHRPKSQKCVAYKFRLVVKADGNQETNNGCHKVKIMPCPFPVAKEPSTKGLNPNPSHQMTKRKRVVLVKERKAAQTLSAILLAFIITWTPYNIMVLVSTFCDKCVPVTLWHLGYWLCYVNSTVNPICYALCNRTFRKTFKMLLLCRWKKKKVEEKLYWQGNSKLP
Regarding `O=c1[nH]cnc(O)c1C(c1ccc(F)cc1)c1c(O)nc[nH]c1=O`, the activation is 0.85% (inactive).
Regarding `Nc1c(C(=O)c2cccs2)sc2nsc(SCCN3CCCCC3)c12`, the activation is 121% (active).
`Cc1ccccc1N(C(=O)Cc1cccs1)C(C(=O)NC1CCCCC1)c1cn(C)nc1C` (configuration not stated): the activation was -1.99% (inactive).
Next, `CC(NC(=O)c1ccco1)c1ccc2c(c1)OCO2` (configuration not stated): -1.73% (inactive); `CC(C)C[C@H](NC(=O)NCCc1ccc(Cl)cc1)C(=O)O`: -0.97% (inactive).
Then `Cn1c(=O)[nH]c(=O)c2c1[nH]c(=S)n2Cc1ccccc1`, with -2.82% (inactive); and `O=C(Cn1nc(Cc2cccnc2)c2ccccc2c1=O)NCC1COc2ccccc2O1` (configuration not stated), with 1.51% (inactive); and `CCn1c(C(C)C)n[nH]c1=S`, with 1.36% (inactive).
Consider `CCCS(=O)(=O)N1CCN(C(=O)c2cccs2)CC1`, for which the activation was 2.49% (inactive).
Then `COc1cc(C(=S)NCc2ccccc2)cc(Br)c1O`, with -4.14% (inactive); and `Cc1cccc2c1N(CCOc1ccccc1)C(=O)C2=O`, with 30.5% (active).
Then `CN(C)c1cc(N)c2ccccc2n1` (tested in a mixture with another compound), with -6.58% (inactive).
On to `Cc1cc2c(cc1S(=O)(=O)CCC(=O)NCc1ccccc1)OCC(=O)N2`, for which the activation is 0.35% (inactive).
On to `Clc1ccc(C2=CSC3=Nc4cccc5cccc(c45)N23)cc1`, for which the activation is -0.82% (inactive).
Next, `COC(=O)c1sccc1-n1cccc1C(=O)C(=O)N1CCCCC1`: -2.31% (inactive).
Then `Cc1ccc(O)c(NC(=S)NC(=O)COc2ccc(Br)cc2)c1`, with 31.2% (active).
Regarding `CCOC(=O)CNc1nc2ccccc2n2c(C)nnc12`, the activation was 1.28% (inactive).
Then `c1ccc2c(c1)OCC(CNc1ncnc3nc[nH]c13)O2` (configuration not stated), with 108% (active); and `Nc1nc2c(ncn2[C@@H]2O[C@H](CNCc3ccc(OCCCN4CCOCC4)cc3)[C@@H](O)[C@H]2O)c(=O)[nH]1`, with 0.62% (inactive).
Turning to `CC(=O)Nc1cccc(-c2cc3nc(NCc4cccnc4)n(C)c(=O)c3s2)c1`, the activation was 0.81% (inactive).
In the case of `CC(C[N+](C)(C)C)OC(N)=O` (configuration not stated), the activation is 96.3% (active).
Take `Cc1nc(C(=O)Nc2ccc(Cl)cc2)sc1C1(C)CC(c2ccccc2)=NO1` (configuration not stated): the activation was 1.09% (inactive).
Next, `CCOC(=O)C1=C(CC)OC(N)=C(C#N)C1c1ccc(F)cc1F` (configuration not stated): -0.33% (inactive).
For the compound `O=C(O)c1ccn(COc2ccc(Br)cc2)n1`, the activation is -0.71% (inactive).
For the compound `CC(=O)OCCC(C)C`, the activation is 1.99% (inactive).
Then `Cc1ccc(O)c(/C=N/NC(=O)COc2ccc3c(C)cc(=O)oc3c2)c1`, with -0.84% (inactive).
Then `O=C(COc1ccc(F)cc1)N(CC1=CCS(=O)(=O)C1)c1ccccc1`, with -3.65% (inactive); and `O=c1ccc(S(=O)(=O)N2CCCC2)cn1Cc1nc(-c2ccccc2)no1`, with -5.43% (inactive); and `Nc1ccc2c(c1)C(=Cc1cccnc1)c1ccccc1-2`, with -7.37% (inactive).
In the case of `COc1ccc(Cl)cc1S(=O)(=O)N1CCC(O)(c2ccc(Cl)cc2)CC1`, the activation was -0.77% (inactive).
As to `CCOCCCNC(=O)c1ccc(CS(=O)(=O)c2cccc(C(F)(F)F)c2)o1`, the activation was -2.51% (inactive).
For the compound `COc1ccccc1C(=O)NC(CCSC)C(=O)NNC(=O)c1csc(N2CCOCC2)n1` (configuration not stated), the activation was -2.2% (inactive).
Next, `O=C(COc1nc2ccccc2nc1N1CCOCC1)NCC(F)(F)F`: -2.71% (inactive); `O=C1/C(=C/c2ccc3c(c2)OCO3)Oc2cc(OCC(=O)N3CC(O)C[C@H]3C(=O)O)ccc21` (some centres not stated): 0.73% (inactive); `CN(C)c1ccc(/C=C2\NC(=S)N(Cc3ccccc3)C2=O)cc1`: 41.4% (active).
With `Oc1ccc(CNc2ccccc2O)cc1`, the activation was 3.67% (inactive).
Next, `COc1ccc(Cl)cc1NC(=O)CCS(=O)(=O)c1cc2c(cc1C)NC(=O)CO2`: 38% (active).
With `Nc1ccc2nc3c(=O)[nH]c(=S)[nH]c3nc2c1`, the activation was 13.3% (inactive).
For the compound `CC(=O)C[C@@H]1OC[C@H](CO)N1S(=O)(=O)c1ccc(C)cc1`, the activation was 4.39% (inactive).
As for `O=c1[nH]oc(O)c1-c1ncc(C(F)(F)F)cc1Cl`, the activation is -1.47% (inactive).
For the compound `CCOC(=O)Cn1c(=O)oc2cc(S(=O)(=O)NCC3CCCO3)ccc21` (configuration not stated), the activation was 1.72% (inactive).
Then `N#CC1(Nc2ccc(-c3ccc(Cl)cc3)cc2)CCCC1`, with -3.18% (inactive); and `CCn1c(CNc2ccc(OC)cc2)nnc1SCC(=O)c1ccc(OC)cc1`, with -9.07% (inactive).
Next, `COc1ccc(S(=O)(=O)N2CCC(C(=O)NCCC(=O)Nc3ccccc3OC)CC2)cc1`: -1.33% (inactive).
As for `CCOc1ccc(C(=O)NC(=S)Nc2ccc(N3CCOCC3)c(Cl)c2)cc1[N+](=O)[O-]`, the activation is -0.99% (inactive).
With `CC(C)(C)OC(=O)C[C@@H]1C/C=C\C[C@@H](CC(=O)NCCO)C(=O)N[C@H](Cc2c[nH]c3ccccc23)COC1=O`, the activation was -0.08% (inactive).
In the case of `Cc1nc(C)c2c(c1C(F)(F)F)-c1ccccc1C2(F)F`, the activation was -0.42% (inactive).
Then `CCOC(=O)c1cnc(SC)nc1Sc1ccc(Cl)cc1Cl`, with -3.12% (inactive).
Next, `COc1ccc(COC(=O)c2ccc(Cl)c(S(=O)(=O)N3CCOCC3)c2)cc1F`: -0.05% (inactive).
Consider `CCCCC(=O)NNC(=S)NC(=O)C(c1ccccc1)c1ccccc1`, for which the activation was 76.2% (active).
Next, `COc1cc(NC(=S)NCCSc2ccc(C)cc2)cc(OC)c1`: 0.65% (inactive); `CC(=O)OC(C)C[N+](C)(C)C` (configuration not stated): 99.8% (active).
Take `Cc1occc1C(=O)NC1CCCN(Cc2ccc(CC(C)C)cc2)C1` (configuration not stated): the activation was -1.97% (inactive).
In the case of `CCOc1ccc(Cn2nnc(C(=O)NCc3ccccc3)c2N)cc1`, the activation was 34.7% (active).
Next, `O=C(NCCSc1ncc(-c2ccccc2)[nH]1)c1ccco1`: -1.14% (inactive).
Next, `O=C(Cc1c(Cl)cccc1Cl)NC1CC1`: -4.03% (inactive); `O=C(Cc1ccc(Cl)cc1)NC(=S)Nc1ccccc1O`: 75.2% (active).
